# Only some compounds are listed: those with a hit (about 2.2% of all), similar ones and a draw of the others.
# Cardiac RTF inh – cardiac RTF calcium desensitization; P19429+P45379; IANBD-labeled cardiac RTF, Ca2+ fluorescence; inhibition, % at 7.15 µM; 340,000 compounds, 0.12% hits; AID 493244;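 active = inhibition above the mean inhibition of all tested compounds plus 3 SD, cut at about 17% in these data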;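 note: assay run at fixed EC70 calcium of 1.6 mM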
# CRFBP-R2 agonist – agonists of human CRF-binding protein/CRF-R2 receptor complex; HEK293 CRF-R2/CRF-BP, calcium dye fluorescence (FLIPR); percent of saturating CRF peptide response; 350,000 compounds, 0.46% hits; activation, % at 13.2 µM;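 active = activation of at least 50%, plus an integration ratio under a set limit after plate pattern correction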;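 note: plate controls were neutral control wells without compound for no effect and CRF at EC100 for full effect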
# cardiac RTF act – increases calcium sensitivity of human cardiac regulated thin filaments; activation, % at 7.2 µM; 340,000 compounds, 0.24% hits; IANBD-labeled TnC RTF fluorescence at EC20 calcium; 0% EC20 calcium, 100% full calcium; P19429+P45379;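 active = activation above the mean over all tested compounds plus 3 SD, cut at about 30% in these data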;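 note: rise in fluorescence read as greater calcium sensitivity of cardiac thin filaments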
# CRFBP-R2 block – blocks CRF-induced signaling of the CRF-BP/CRF-R2 complex. inhibition, % at 11.8 µM. 350,000 compounds, 0.59% hits. AID 588475. HEK293 CRF-R2/CRF-BP, CRF-induced calcium fluorescence;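 active = inhibition of the ligand-induced calcium signal above about 50% at the single tested concentration, limit read from the data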
# Myeloid diff MLP – compounds promoting myeloid differentiation | ER-HoxA9 myeloid progenitors, lysozyme-GFP differentiation, flow cytometry | calls only at 10 µM | 360,000 compounds, 1% hits;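 active = normalized GFP-positive differentiation at or above the plate's own cutoff, the solvent-only control mean plus 3 SD; inconclusive = no clear call, values can overlap the other calls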;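 note: cells exposed to compound for four days before flow analysis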
# RTF inh confirm – cardiac RTF calcium sensitivity inhibition, confirmation; shares compounds with Cardiac RTF inh; reconstituted cardiac thin filaments, calcium sensitivity fluorescence; inhibition, % at 7.15 µM; 360 compounds, 8% hits; AID 504635; in the data active = inhibition above about 18%
# Active calls of the source: *; i = inactive; ? = inconclusive; nt = no result given.
SMILES,Cardiac RTF inh,CRFBP-R2 agonist,cardiac RTF act,CRFBP-R2 block,Myeloid diff MLP,RTF inh confirm
Cc1c(Cc2ccccc2)c(=O)oc2cc(OC(=O)c3ccccc3)ccc12,-3,4,3,14,i,nt
CC(=O)c1ccc(NC(=O)c2noc(C(C)C)c2[N+](=O)[O-])cc1,188*,0,-6,19,i,-3
NS(=O)(=O)c1cc(C(=O)O)cc(N2CCCC2)c1Oc1ccccc1,19*,0,0,-13,i,-3
CNc1nc(NCC2CCCCC2)c2sccc2n1,nt,nt,nt,nt,i,nt
CC(O)c1nc2ccccc2n1CCCCOc1ccccc1 (stereo not drawn),21*,-2,-2,-46,i,-5
Cc1ccc2nc(NC(=O)COC(=O)CSc3nc(C)cc(C)n3)sc2c1,19*,0,-2,-9,i,-5
Cc1cccnc1NC(=O)C1CCCN1S(=O)(=O)c1ccc(Cl)cc1 (stereo not drawn),29*,0,-5,-1,i,-3
CC(C)(C)c1ccc(C(=O)N2CCC2(C)C(=O)Nc2cccc3ncccc23)cc1 (stereo not drawn),nt,nt,nt,nt,i,nt
C#Cc1ccc([C@H]2C=C(C(=O)NC3CC3)O[C@@H](OCC)[C@@H]2CCCO)cc1,0,-2,-4,-4,i,nt
NNC(=O)c1ccc2nc(-c3ccc(Br)cc3)cn2c1,22*,-2,-1,11,i,-2
COc1cc(NC(=O)CCl)ccc(=O)c1,nt,1,nt,1,i,nt
CCN(CC)c1ccc2cc(C(N)=O)c(=O)oc2c1,-11,41,15,-46,i,nt
COc1ccc(Cl)cc1NC(=O)CN(C)C(=O)c1cc2c(s1)CCCC2,-4,-2,-2,-14,i,nt
COc1cc(/C=C/C(=O)OCC(=O)NC(=O)NC23CC4CC(CC(C4)C2)C3)ccc1OCC#N,18*,1,5,2,i,-2
O=C(NCc1ccccn1)c1ccc(Cl)c(S(=O)(=O)N2CCOCC2)c1,0,-2,-1,-4,i,nt
COC(=O)C1=NN(C(=O)c2ccccc2)C(O)(c2ccc([N+](=O)[O-])cc2)C1 (stereo not drawn),-8,47,4,19,nt,nt
C#CCNC(=O)C1=C[C@@H](c2ccc(Br)cc2)[C@H](CCCO)[C@@H](OCC)O1,-3,0,8,-1,i,nt
CCc1cccc(NC(=O)C2CCCN(S(=O)(=O)c3cccs3)C2)c1 (stereo not drawn),24*,1,4,-2,i,-2
O=C(O)C1Nc2ccc(Br)cc2C2C=CCC12 (stereo not drawn),60*,1,-38,2,i,6
C=CCNC(=S)Nc1cccc2ccccc12,20*,-2,-2,29,i,1
CN1C(=O)CS/C1=N\NC(=O)COc1cccc2cccnc12,-20,0,6,-5,i,nt
CCc1cc(C(=O)N/N=C/c2ccc(OC)cc2)c2ccccc2n1,18*,-4,-9,7,i,-5
O=C(O)CCCNC(=O)c1ccc(NC(=O)Cc2ccc(Cl)cc2)cc1,-14,-1,5,9,i,nt
O=C(Cn1nc(-c2ccccc2)ccc1=O)N1CCOCC1,-5,-1,-4,-2,i,nt
C/C(=N\NC(=O)c1ccc(Cl)cc1)c1ccc(Br)s1,2,0,-1,-11,i,nt
SMILES,Cardiac RTF inh,CRFBP-R2 agonist,cardiac RTF act,CRFBP-R2 block,Myeloid diff MLP,RTF inh confirm
COC(=O)c1c(C)[nH]c(C(=O)OC(C)C(=O)NC2CCCCC2C)c1C (stereo not drawn),nt,0,nt,19,i,nt
N#Cc1ccc(N2CCc3ccccc3C2)c([N+](=O)[O-])c1,188*,-2,-2,15,i,-5
CC(C(=O)Nc1cccnc1)c1ccc([N+](=O)[O-])cc1 (stereo not drawn),-3,1,8,12,i,nt
O=[N+]([O-])c1cc([N+](=O)[O-])c2oc(-c3ccccc3)c(Br)c2c1O,27*,4,-30,57*,i,12
O=C(CCCCCN1C(=O)c2ccccc2C1=O)Nc1ccccc1,18*,-1,1,12,i,-5
Cn1c(SCC(=O)N2c3ccccc3Sc3ccccc32)nc2ccccc21,19*,5,6,5,i,-5
Cc1ccc(N2CC(C(=O)N3CCN(c4ccccc4)CC3)CC2=O)cc1 (stereo not drawn),17*,-2,4,10,i,-4
